Reference: the supplement of paper PMC10849652
Of roughly 8,800 targets only a part is listed; those with a hit were picked by preference. About 0.5% of all pairs of compound and target were hits.

Experiments:
Assay in all cases: log2 fold change, soluble protein after heating vs DMSO (PISA); higher = thermal stabilisation; K562 lysate, 10 uM; active = over 0.2 and 3.5 SD of the protein, either way, in both replicates (recomputed)
vemurafenib = compound: CCCS(=O)(=O)Nc1ccc(F)c(C(=O)c2c[nH]c3ncc(-c4ccc(Cl)cc4)cc23)c1F [vemurafenib]
How it was run: (§1)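 K562 pellets were dounce-homogenised in PBS pH 7.4 with 1 mM MgCl2, and the crude extract at 1 mg/mL protein was treated with 10 μM compound for 30 min. Aliquots were heated for 3 min across 48°C-58°C, pooled, and brought to 0.5% NP-40 at 4°C; soluble protein was the supernatant after 21,000xg for 90 min. Soluble protein was quantified by TMTpro 16plex LC-MS/MS with channel sums equalised, and reported as log2 fold change in thermal stability against DMSO controls, with values from duplicates.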

[1] = compound: CCCS(=O)(=O)Nc1ccc(F)c(C(=O)c2c[nH]c3ncc(Cl)cc23)c1F
How it was run: as §1

barasertib = compound: CCN(CCCOc1ccc2c(Nc3cc(CC(=O)Nc4cccc(F)c4)[nH]n3)ncnc2c1)CCOP(=O)(O)O [barasertib]
How it was run: as §1

[2] = compound: CC[C@@H]1C(=O)N(C)c2cnc(Nc3ccc(C(=O)NC4CCN(C)CC4)cc3OC)nc2N1C1CCCC1
How it was run: as §1

volasertib = compound: CC[C@@H]1C(=O)N(C)c2cnc(Nc3ccc(C(=O)N[C@H]4CC[C@H](N5CCN(CC6CC6)CC5)CC4)cc3OC)nc2N1C(C)C [volasertib]
How it was run: as §1

[3] = compound: CCn1c(C(=O)N(C2CC2)C2CC2)cc2c3c(ncn3C)c(Nc3cc(C)n(C)n3)nc21
How it was run: as §1

[4] = compound: CCn1cc(-c2ccnc3[nH]c(-c4cccc(CN(C)C)c4)cc23)c(-c2ccc(NC(=O)N(C)C)cc2)n1
How it was run: as §1

[5] = compound: CN1CCC(CNc2ccc3ncc(-c4cccc(OC(F)(F)F)c4)n3n2)CC1
How it was run: as §1

saracatinib = compound: CN1CCN(CCOc2cc(OC3CCOCC3)c3c(Nc4c(Cl)ccc5c4OCO5)ncnc3c2)CC1 [saracatinib]
How it was run: as §1

sotrastaurin = compound: CN1CCN(c2nc(C3=C(c4c[nH]c5ccccc45)C(=O)NC3=O)c3ccccc3n2)CC1 [sotrastaurin]
How it was run: as §1

Measured: log2 fold change

SMAP2 (UniProt Q8WU79)
inactive: vemurafenib -0.043 | [1] 0.011 | barasertib 0.013 | [2] 0.047 | volasertib -0.02 | [3] 0.012 | [4] 0.043 | [5] -0.001 | saracatinib 0.044 | sotrastaurin -0.027

STIM1 (UniProt Q13586)
inactive: vemurafenib 0.003 | [1] 0.012 | barasertib 0.036 | [2] -0.076 | volasertib 0.006 | [3] 0.048 | [4] 0.259 | [5] -0.205 | saracatinib 0.003 | sotrastaurin -0.01

SLC25A38 (UniProt Q96DW6)
Sequence of UniProt Q96DW6 (Q96DW6 whole entry, looked up): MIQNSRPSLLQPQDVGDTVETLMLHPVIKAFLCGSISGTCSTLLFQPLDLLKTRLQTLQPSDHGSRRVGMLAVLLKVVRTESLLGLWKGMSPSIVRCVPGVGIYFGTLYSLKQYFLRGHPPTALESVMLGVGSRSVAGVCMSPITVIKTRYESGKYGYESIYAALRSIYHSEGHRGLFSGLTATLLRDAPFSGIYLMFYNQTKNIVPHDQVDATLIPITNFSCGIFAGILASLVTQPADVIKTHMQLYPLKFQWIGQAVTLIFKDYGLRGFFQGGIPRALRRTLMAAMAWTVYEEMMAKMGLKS
inactive: vemurafenib 0.037 | [1] 0.013 | barasertib -0.005 | [2] 0.209 | volasertib 0.012 | [3] 0.015 | [4] -0.055 | [5] 0.067 | saracatinib -0.127 | sotrastaurin 0.07

SPATA5L1 (UniProt Q9BVQ7)
inactive: vemurafenib 0.03 | [1] 0.015 | barasertib 0.052 | [2] -0.058 | volasertib -0.135 | [3] 0.014 | [4] -0.023 | [5] 0.012 | saracatinib 0.024 | sotrastaurin 0.015

SMTN isoform 6 (UniProt P53814)
Sequence of UniProt P53814 (P53814 whole entry, looked up): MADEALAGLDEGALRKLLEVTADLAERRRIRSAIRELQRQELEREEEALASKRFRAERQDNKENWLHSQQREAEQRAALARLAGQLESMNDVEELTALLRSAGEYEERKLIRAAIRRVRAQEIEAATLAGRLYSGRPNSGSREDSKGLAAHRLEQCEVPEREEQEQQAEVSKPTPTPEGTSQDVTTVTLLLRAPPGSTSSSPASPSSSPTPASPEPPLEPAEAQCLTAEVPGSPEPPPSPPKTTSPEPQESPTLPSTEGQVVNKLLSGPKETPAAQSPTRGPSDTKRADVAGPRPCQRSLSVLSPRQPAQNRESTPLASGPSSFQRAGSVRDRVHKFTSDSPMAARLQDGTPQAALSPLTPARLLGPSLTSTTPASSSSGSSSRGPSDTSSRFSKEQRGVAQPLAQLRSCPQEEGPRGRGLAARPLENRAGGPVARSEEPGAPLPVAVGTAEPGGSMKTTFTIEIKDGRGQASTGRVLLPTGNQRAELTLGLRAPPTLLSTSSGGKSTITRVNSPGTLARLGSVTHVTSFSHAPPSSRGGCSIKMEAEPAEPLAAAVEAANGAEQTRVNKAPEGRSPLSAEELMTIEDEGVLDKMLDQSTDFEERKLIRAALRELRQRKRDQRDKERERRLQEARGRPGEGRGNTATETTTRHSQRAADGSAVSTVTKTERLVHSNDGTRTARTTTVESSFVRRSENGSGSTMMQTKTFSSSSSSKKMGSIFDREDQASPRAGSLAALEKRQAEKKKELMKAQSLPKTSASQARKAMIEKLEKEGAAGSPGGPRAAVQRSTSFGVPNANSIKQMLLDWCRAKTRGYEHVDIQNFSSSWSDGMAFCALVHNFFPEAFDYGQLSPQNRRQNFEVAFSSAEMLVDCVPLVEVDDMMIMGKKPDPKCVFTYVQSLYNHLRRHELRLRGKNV
inactive: vemurafenib 0.021 | [1] 0.061 | barasertib 0.018 | [2] -0.007 | volasertib -0.078 | [3] -0.026 | [4] -0.036 | [5] -0.006 | saracatinib 0.013 | sotrastaurin -0.051

SMIM12 (UniProt Q96EX1)
inactive: vemurafenib 0.023 | [1] 0.024 | barasertib 0.106 | [2] 0.129 | volasertib -0.004 | [3] 0.08 | [5] -0.269 | saracatinib 0.041 | sotrastaurin 0.025
active: [4] 0.355

SMG1 (UniProt Q96Q15)
inactive: vemurafenib 0.059 | [1] 0.031 | barasertib 0.08 | [2] 0.017 | volasertib -0.027 | [3] -0.026 | [4] 0.003 | [5] -0.072 | saracatinib 0.039 | sotrastaurin 0.032

SSB (UniProt E7ERC4)
active: [4] 1.92
inactive: vemurafenib 0.111 | [1] 0 | barasertib -0.04 | [2] -0.281 | volasertib 0.003 | [3] -0.134 | [5] -0.377 | saracatinib 0.013 | sotrastaurin -0.012

STK38 (UniProt Q15208)
inactive: vemurafenib -0.046 | [1] -0.012 | barasertib 0.031 | [2] -0.112 | volasertib -0.092 | [3] 0.019 | [4] 0.122 | [5] 0.002 | saracatinib -0.019 | sotrastaurin 0.02

TARBP2 (UniProt Q15633)
Sequence of UniProt Q15633 (Q15633 whole entry, looked up): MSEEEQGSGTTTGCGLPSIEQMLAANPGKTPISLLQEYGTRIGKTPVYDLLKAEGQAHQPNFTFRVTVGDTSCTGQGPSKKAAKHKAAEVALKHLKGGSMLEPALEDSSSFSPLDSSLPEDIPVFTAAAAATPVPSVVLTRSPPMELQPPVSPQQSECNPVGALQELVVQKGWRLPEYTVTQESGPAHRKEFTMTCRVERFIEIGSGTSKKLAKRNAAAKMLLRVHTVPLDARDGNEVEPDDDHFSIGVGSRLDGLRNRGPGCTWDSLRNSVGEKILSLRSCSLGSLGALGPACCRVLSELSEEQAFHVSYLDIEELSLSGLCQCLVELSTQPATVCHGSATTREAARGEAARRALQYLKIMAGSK
inactive: vemurafenib -0.035 | [1] 0.092 | barasertib 0.093 | [2] -0.145 | volasertib -0.034 | [3] -0.016 | [4] -0.02 | [5] -0.093 | saracatinib 0.035 | sotrastaurin -0.006

SLC27A2 (UniProt O14975)
inactive: vemurafenib 0.089 | [1] 0.009 | barasertib 0.029 | [2] -0.033 | volasertib -0.084 | [3] -0.063 | [4] -0.024 | [5] 0.082 | saracatinib -0.021 | sotrastaurin 0.159

SND1 (UniProt Q7KZF4)
inactive: vemurafenib 0.024 | [1] 0.017 | barasertib 0.021 | [2] -0.099 | volasertib -0.084 | [3] 0.037 | [4] 0.058 | [5] -0.078 | saracatinib 0.014 | sotrastaurin 0.031

SMG6 (UniProt Q86US8)
Sequence of UniProt Q86US8 (Q86US8 whole entry, looked up): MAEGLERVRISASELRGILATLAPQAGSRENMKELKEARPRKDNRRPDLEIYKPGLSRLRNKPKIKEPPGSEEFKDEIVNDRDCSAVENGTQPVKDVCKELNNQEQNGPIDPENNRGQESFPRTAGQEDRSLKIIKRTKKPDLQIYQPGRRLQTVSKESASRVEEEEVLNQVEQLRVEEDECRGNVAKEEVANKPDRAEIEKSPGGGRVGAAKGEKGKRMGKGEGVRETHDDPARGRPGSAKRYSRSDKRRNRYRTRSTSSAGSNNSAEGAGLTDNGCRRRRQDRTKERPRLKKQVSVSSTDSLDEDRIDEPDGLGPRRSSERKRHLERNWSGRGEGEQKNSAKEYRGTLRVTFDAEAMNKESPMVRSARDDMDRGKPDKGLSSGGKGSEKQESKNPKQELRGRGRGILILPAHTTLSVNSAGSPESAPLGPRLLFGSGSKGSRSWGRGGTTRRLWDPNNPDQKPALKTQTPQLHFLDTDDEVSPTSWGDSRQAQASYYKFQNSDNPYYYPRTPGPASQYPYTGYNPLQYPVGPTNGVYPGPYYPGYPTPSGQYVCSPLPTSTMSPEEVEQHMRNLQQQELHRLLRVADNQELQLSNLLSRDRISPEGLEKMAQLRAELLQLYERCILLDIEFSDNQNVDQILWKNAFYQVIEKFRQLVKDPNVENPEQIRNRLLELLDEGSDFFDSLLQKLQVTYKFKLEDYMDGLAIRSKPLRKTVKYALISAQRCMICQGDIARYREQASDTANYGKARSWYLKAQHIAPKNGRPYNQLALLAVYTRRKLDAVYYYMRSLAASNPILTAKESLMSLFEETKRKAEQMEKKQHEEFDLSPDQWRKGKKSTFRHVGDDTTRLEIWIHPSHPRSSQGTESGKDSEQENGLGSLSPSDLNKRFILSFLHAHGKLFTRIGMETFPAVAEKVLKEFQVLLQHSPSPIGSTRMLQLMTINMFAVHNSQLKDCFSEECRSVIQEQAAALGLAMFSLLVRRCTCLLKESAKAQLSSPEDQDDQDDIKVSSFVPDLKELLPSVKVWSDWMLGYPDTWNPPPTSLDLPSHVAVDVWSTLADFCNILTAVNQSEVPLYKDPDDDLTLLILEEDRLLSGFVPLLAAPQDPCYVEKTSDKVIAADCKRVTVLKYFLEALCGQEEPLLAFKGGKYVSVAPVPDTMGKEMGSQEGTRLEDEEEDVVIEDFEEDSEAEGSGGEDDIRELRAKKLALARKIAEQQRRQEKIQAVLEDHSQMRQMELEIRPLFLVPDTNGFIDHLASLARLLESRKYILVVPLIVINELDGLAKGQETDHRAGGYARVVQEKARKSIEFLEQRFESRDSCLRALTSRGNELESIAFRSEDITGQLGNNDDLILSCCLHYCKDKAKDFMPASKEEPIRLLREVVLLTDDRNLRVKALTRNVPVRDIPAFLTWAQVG
inactive: vemurafenib 0.12 | [1] -0.006 | barasertib 0.014 | [2] -0.139 | volasertib -0.031 | [3] 0.038 | [4] -0.16 | [5] 0.141 | saracatinib 0.036 | sotrastaurin 0.098

STARD3 isoform 3 (UniProt Q14849)
inactive: vemurafenib 0.029 | [1] 0.054 | barasertib 0.051 | [2] 0.289 | volasertib 0.18 | [3] -0.031 | [4] -0.122 | [5] 0.02 | saracatinib -0.091 | sotrastaurin -0.016

SSU72 (UniProt Q9NP77)
inactive: vemurafenib -0.018 | [1] 0.001 | barasertib 0.018 | [2] -0.064 | volasertib -0.045 | [3] -0.049 | [5] 0.171 | saracatinib -0.001 | sotrastaurin 0.018
active: [4] -0.325

SMC2 (UniProt O95347)
inactive: vemurafenib 0.002 | [1] 0.007 | barasertib -0.001 | [2] -0.033 | volasertib -0.047 | [3] -0.002 | [4] 0.134 | [5] -0.121 | saracatinib 0.005 | sotrastaurin 0.014

SLC38A10 (UniProt Q9HBR0)
Sequence of UniProt Q9HBR0 (Q9HBR0 whole entry, looked up): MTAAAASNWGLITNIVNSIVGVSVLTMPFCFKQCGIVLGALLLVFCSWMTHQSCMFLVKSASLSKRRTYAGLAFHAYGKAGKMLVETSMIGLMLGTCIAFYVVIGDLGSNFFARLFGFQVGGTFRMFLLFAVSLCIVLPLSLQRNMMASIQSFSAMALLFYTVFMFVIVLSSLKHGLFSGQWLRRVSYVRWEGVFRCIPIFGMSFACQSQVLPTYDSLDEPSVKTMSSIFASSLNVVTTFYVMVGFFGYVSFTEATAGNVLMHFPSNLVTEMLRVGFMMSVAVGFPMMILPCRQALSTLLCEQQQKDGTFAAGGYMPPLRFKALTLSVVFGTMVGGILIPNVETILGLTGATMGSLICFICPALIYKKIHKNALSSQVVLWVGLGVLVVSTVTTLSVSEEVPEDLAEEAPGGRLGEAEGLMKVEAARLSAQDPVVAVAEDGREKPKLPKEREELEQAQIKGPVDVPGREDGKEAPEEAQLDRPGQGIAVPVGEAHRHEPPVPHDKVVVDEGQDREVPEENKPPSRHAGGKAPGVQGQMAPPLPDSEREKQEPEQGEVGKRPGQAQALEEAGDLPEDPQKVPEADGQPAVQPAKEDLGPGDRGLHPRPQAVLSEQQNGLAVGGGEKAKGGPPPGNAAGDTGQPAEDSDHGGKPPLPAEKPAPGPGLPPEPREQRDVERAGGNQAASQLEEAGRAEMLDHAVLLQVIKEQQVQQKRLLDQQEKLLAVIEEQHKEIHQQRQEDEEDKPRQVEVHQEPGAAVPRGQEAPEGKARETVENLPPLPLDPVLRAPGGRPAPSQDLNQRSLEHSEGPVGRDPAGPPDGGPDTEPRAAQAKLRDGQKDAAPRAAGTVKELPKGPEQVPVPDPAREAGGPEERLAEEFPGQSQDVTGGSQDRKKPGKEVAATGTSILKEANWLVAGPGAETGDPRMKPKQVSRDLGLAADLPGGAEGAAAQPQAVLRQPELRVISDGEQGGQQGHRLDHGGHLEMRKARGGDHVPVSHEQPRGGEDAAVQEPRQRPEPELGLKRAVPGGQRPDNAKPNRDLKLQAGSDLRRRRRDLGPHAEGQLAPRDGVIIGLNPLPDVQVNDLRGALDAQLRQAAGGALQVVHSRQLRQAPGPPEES
inactive: vemurafenib 0.1 | [1] -0.008 | barasertib 0.014 | [2] 0.111 | volasertib -0.015 | [3] -0.022 | [5] 0.022 | saracatinib 0.024 | sotrastaurin 0.015
active: [4] -0.229

SMAD2 (UniProt Q15796)
inactive: vemurafenib -0.027 | [1] 0.074 | barasertib 0.03 | [2] -0.031 | volasertib -0.006 | [3] -0.027 | [4] 0.025 | [5] -0.003 | saracatinib 0.017 | sotrastaurin -0.002

SPIRE1 (UniProt Q08AE8)
Sequence of UniProt Q08AE8 (Q08AE8 whole entry, looked up): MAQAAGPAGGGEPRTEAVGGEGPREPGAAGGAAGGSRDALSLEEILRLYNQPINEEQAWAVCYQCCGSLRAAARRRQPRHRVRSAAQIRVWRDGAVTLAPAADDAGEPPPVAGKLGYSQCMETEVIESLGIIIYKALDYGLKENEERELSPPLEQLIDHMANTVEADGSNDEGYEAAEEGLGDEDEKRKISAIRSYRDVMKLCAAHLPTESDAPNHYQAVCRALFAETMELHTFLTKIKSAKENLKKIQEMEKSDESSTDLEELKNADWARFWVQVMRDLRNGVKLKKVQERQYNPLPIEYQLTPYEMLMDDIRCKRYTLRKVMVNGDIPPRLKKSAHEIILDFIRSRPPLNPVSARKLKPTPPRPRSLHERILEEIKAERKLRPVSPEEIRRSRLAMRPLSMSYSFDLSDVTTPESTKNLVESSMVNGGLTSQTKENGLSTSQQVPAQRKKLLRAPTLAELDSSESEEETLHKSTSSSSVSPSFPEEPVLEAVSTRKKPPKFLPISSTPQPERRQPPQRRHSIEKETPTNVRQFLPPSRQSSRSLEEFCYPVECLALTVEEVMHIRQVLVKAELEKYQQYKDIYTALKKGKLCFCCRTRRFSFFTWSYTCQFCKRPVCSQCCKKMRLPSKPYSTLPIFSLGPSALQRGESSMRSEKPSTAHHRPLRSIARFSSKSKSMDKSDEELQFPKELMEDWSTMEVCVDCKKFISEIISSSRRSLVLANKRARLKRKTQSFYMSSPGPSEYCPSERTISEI
inactive: vemurafenib 0.009 | [1] 0.05 | barasertib 0.023 | [2] 0.051 | volasertib -0.016 | [3] 0.003 | [4] -0.298 | [5] 0.077 | saracatinib 0.017 | sotrastaurin 0.089

SMC4 (UniProt Q9NTJ3)
inactive: vemurafenib 0.002 | [1] 0.001 | barasertib 0.022 | [2] -0.059 | volasertib -0.041 | [3] 0.006 | [4] 0.053 | [5] -0.118 | saracatinib 0.015 | sotrastaurin 0.012

SNAP23 (UniProt O00161)
inactive: vemurafenib 0.013 | [1] -0.025 | barasertib 0.041 | [2] -0.009 | volasertib 0.034 | [3] 0.033 | [4] 0.025 | [5] 0.014 | saracatinib -0.011 | sotrastaurin -0.001

STK36 (UniProt Q9NRP7)
inactive: vemurafenib 0.188 | [1] 0.038 | barasertib -0.073 | [2] 0.302 | volasertib 0.01 | [3] -0.445 | [4] -0.532 | [5] 0.442 | saracatinib 0.077 | sotrastaurin -0.072

SLC25A17 (UniProt O43808)
inactive: vemurafenib -0.035 | [1] -0.031 | barasertib 0.02 | [2] 0.066 | volasertib 0.04 | [3] -0.043 | [4] -0.119 | [5] 0.103 | saracatinib 0.041 | sotrastaurin 0.015

SRSF2 (UniProt Q01130)
inactive: vemurafenib -0.001 | [1] -0.014 | barasertib -0.007 | [2] 0.02 | volasertib 0.002 | [3] -0.065 | [4] -0.232 | [5] 0.153 | saracatinib 0.033 | sotrastaurin 0.024

SSNA1 (UniProt O43805)
Sequence of UniProt O43805 (O43805 whole entry, looked up): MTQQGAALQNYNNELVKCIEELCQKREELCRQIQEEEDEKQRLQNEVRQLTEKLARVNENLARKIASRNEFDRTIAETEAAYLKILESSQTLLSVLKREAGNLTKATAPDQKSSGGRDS
inactive: vemurafenib -0.067 | [1] -0.022 | barasertib 0.134 | [2] 0.075 | volasertib 0.027 | [3] 0.016 | [4] -0.005 | [5] -0.002 | saracatinib 0.013 | sotrastaurin 0.004

STK24 (UniProt B4DR80)
inactive: vemurafenib 0.009 | [1] 0.005 | barasertib 0 | [2] -0.03 | volasertib -0.017 | [3] 0.005 | [4] 0.02 | [5] -0.007 | saracatinib 0.005 | sotrastaurin 0.046

TARBP1 (UniProt Q13395)
inactive: vemurafenib 0.019 | [1] -0.004 | barasertib 0.02 | [2] 0.025 | volasertib -0.032 | [3] -0.047 | [4] -0.053 | [5] -0.034 | saracatinib -0.055 | sotrastaurin 0.038

SMN1 (UniProt Q16637)
inactive: vemurafenib 0.031 | [1] 0.075 | barasertib -0.056 | [2] -0.026 | volasertib 0 | [3] -0.037 | [4] -0.073 | [5] -0.031 | saracatinib 0.053 | sotrastaurin -0.039

TAPT1 (UniProt Q6NXT6)
inactive: vemurafenib 0.031 | [1] 0.043 | barasertib -0.039 | [2] 0.024 | volasertib 0.028 | [3] -0.026 | [5] 0.106 | saracatinib -0.014 | sotrastaurin -0.002
active: [4] -0.229

SLC7A5 (UniProt Q01650)
active: [4] -0.312
inactive: vemurafenib -0.027 | [1] -0.017 | barasertib -0.038 | [2] -0.031 | volasertib 0.06 | [3] -0.001 | [5] 0.183 | saracatinib 0.056 | sotrastaurin 0.046
